Experiment [1] addresses pT7_6His-AlfaTag-HOXD13 (human, UniProt P35453 263-343). In words: PADIT-seq. As to conditions: dsDNA, one strand shown.
Experiment [2] addresses pT7_6His-AlfaTag-ZIF268 (human, UniProt P18146 335-423). In words: PADIT-seq. To be noted: dsDNA, one strand shown.

pT7_6His-AlfaTag-HOXD13, sequence (P35453 263-343): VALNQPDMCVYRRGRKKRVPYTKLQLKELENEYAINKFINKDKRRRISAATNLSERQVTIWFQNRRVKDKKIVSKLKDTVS

For the sequence “CTCGAGGATATCAAGATCTGGCCTCGGCGTCATAAAAGGAACCTCTAGCTAGCCGACTCACTATAGGGATAATCGCCCTGAGCAAAGACC”, the figures for the binding signal in experiment [1] and in experiment [2] were 2.72 ± 0.0783 log2FC and 0.00486 ± 0.0824 log2FC, respectively.

Take “CTCGAGGATATCAAGATCTGGCCTCGGCGGGATAAAAGGAACCTCTAGCTAGCCGACTCACTATAGGGATAATCGCCCTGAGCAAAGACC”: the binding signal in experiment [1] was found to be 0.241 ± 0.0798 log2FC; in experiment [2] it was 0.0461 ± 0.0742 log2FC.

As for “CTCGAGGATATCAAGATCTGGCCTCGGCATTTTACTTGGAACCTCTAGCTAGCCGACTCACTATAGGGATAATCGCCCTGAGCAAAGACC”, the binding signal in experiment [1] is 1.23 ± 0.0944 log2FC; in experiment [2] it was 0.0654 ± 0.0956 log2FC.

As for “CTCGAGGATATCAAGATCTGGCCTCGGCCCTGTAAAAGGAACCTCTAGCTAGCCGACTCACTATAGGGATAATCGCCCTGAGCAAAGACC”, the figures for the binding signal in experiment [1] and in experiment [2] were 2.46 ± 0.085 log2FC and 0.046 ± 0.0931 log2FC, respectively.

Turning to “CTCGAGGATATCAAGATCTGGCCTCGGCGCGTGGACTGGAACCTCTAGCTAGCCGACTCACTATAGGGATAATCGCCCTGAGCAAAGACC”, the binding signal is -0.334 ± 0.121 log2FC in experiment [1] and 0.0272 ± 0.108 log2FC in experiment [2].

Regarding “CTCGAGGATATCAAGATCTGGCCTCGGCATTTTATCTGGAACCTCTAGCTAGCCGACTCACTATAGGGATAATCGCCCTGAGCAAAGACC”, the binding signal in experiment [1] turned out to be 0.909 ± 0.103 log2FC; in experiment [2], 0.0226 ± 0.102 log2FC.

Consider “CTCGAGGATATCAAGATCTGGCCTCGGCAAATGGGCGGGAACCTCTAGCTAGCCGACTCACTATAGGGATAATCGCCCTGAGCAAAGACC”, for which the binding signal is -0.536 ± 0.104 log2FC in experiment [1] and 0.157 ± 0.0868 log2FC in experiment [2].

With “CTCGAGGATATCAAGATCTGGCCTCGGCCGCCCAATGGGAACCTCTAGCTAGCCGACTCACTATAGGGATAATCGCCCTGAGCAAAGACC”, the binding signal in experiment [1] was -0.785 ± 0.113 log2FC; in experiment [2] it was 0.0226 ± 0.0907 log2FC.

Turning to “CTCGAGGATATCAAGATCTGGCCTCGGCGAGTGGGCGGGAACCTCTAGCTAGCCGACTCACTATAGGGATAATCGCCCTGAGCAAAGACC”, the binding signal in experiment [1] is -0.602 ± 0.0984 log2FC; in experiment [2], 2.79 ± 0.0771 log2FC.

As for “CTCGAGGATATCAAGATCTGGCCTCGGCCGCCCAGGAGGAACCTCTAGCTAGCCGACTCACTATAGGGATAATCGCCCTGAGCAAAGACC”, the binding signal in experiment [1] is -1.1 ± 0.149 log2FC; in experiment [2], 0.0116 ± 0.118 log2FC.

Consider “CTCGAGGATATCAAGATCTGGCCTCGGCGTTTTAACGGGAACCTCTAGCTAGCCGACTCACTATAGGGATAATCGCCCTGAGCAAAGACC”, for which the binding signal in experiment [1] came out at 1.81 ± 0.0879 log2FC; in experiment [2], 0.0881 ± 0.0918 log2FC.

For the sequence “CTCGAGGATATCAAGATCTGGCCTCGGCGCGTGGGGTGGAACCTCTAGCTAGCCGACTCACTATAGGGATAATCGCCCTGAGCAAAGACC”, the binding signal in experiment [1] was -1.1 ± 0.157 log2FC; in experiment [2], 1.28 ± 0.111 log2FC.

“CTCGAGGATATCAAGATCTGGCCTCGGCGCGTGGAATGGAACCTCTAGCTAGCCGACTCACTATAGGGATAATCGCCCTGAGCAAAGACC”: the binding signal in experiment [1] was -0.959 ± 0.133 log2FC; in experiment [2], 0.0778 ± 0.106 log2FC.

As to “CTCGAGGATATCAAGATCTGGCCTCGGCATTTTAGGGGGAACCTCTAGCTAGCCGACTCACTATAGGGATAATCGCCCTGAGCAAAGACC”, the binding signal turned out to be 1.57 ± 0.105 log2FC in experiment [1] and 0.0683 ± 0.108 log2FC in experiment [2].

On to “CTCGAGGATATCAAGATCTGGCCTCGGCCGCCCATGCGGAACCTCTAGCTAGCCGACTCACTATAGGGATAATCGCCCTGAGCAAAGACC”, for which the binding signal in experiment [1] is -0.953 ± 0.115 log2FC; in experiment [2] it was 0.0314 ± 0.091 log2FC.

Turning to “CTCGAGGATATCAAGATCTGGCCTCGGCTATTGGGCGGGAACCTCTAGCTAGCCGACTCACTATAGGGATAATCGCCCTGAGCAAAGACC”, the figures for the binding signal in experiment [1] and in experiment [2] were -0.163 ± 0.106 log2FC and 0.205 ± 0.0951 log2FC, respectively.

With “CTCGAGGATATCAAGATCTGGCCTCGGCGCGTGGACAGGAACCTCTAGCTAGCCGACTCACTATAGGGATAATCGCCCTGAGCAAAGACC”, the binding signal is -1.05 ± 0.134 log2FC in experiment [1] and 0.15 ± 0.106 log2FC in experiment [2].

On to “CTCGAGGATATCAAGATCTGGCCTCGGCATATGGGCGGGAACCTCTAGCTAGCCGACTCACTATAGGGATAATCGCCCTGAGCAAAGACC”, for which the binding signal is -0.745 ± 0.103 log2FC in experiment [1] and 0.0376 ± 0.0849 log2FC in experiment [2].

Turning to “CTCGAGGATATCAAGATCTGGCCTCGGCAGTGTAAAAGGAACCTCTAGCTAGCCGACTCACTATAGGGATAATCGCCCTGAGCAAAGACC”, the binding signal in experiment [1] worked out at 0.712 ± 0.08 log2FC; in experiment [2], 0.045 ± 0.0778 log2FC.

Turning to “CTCGAGGATATCAAGATCTGGCCTCGGCGCGTGGTATGGAACCTCTAGCTAGCCGACTCACTATAGGGATAATCGCCCTGAGCAAAGACC”, the binding signal in experiment [1] is -1.06 ± 0.113 log2FC; in experiment [2], 0.45 ± 0.0837 log2FC.

Regarding “CTCGAGGATATCAAGATCTGGCCTCGGCGCATGGGCGGGAACCTCTAGCTAGCCGACTCACTATAGGGATAATCGCCCTGAGCAAAGACC”, the values for the binding signal in experiment [1] and in experiment [2] were -0.757 ± 0.112 log2FC and 0.51 ± 0.0916 log2FC, respectively.

On to “CTCGAGGATATCAAGATCTGGCCTCGGCGCGAAGGCGGGAACCTCTAGCTAGCCGACTCACTATAGGGATAATCGCCCTGAGCAAAGACC”, for which the results for the binding signal in experiment [1] and in experiment [2] were -1.08 ± 0.132 log2FC and 0.278 ± 0.0993 log2FC, respectively.

For “CTCGAGGATATCAAGATCTGGCCTCGGCATCCTAAAAGGAACCTCTAGCTAGCCGACTCACTATAGGGATAATCGCCCTGAGCAAAGACC”, the binding signal is 0.337 ± 0.103 log2FC in experiment [1] and 0.0323 ± 0.0965 log2FC in experiment [2].

Consider “CTCGAGGATATCAAGATCTGGCCTCGGCGACCCACGCGGAACCTCTAGCTAGCCGACTCACTATAGGGATAATCGCCCTGAGCAAAGACC”, for which the binding signal is -1.05 ± 0.109 log2FC in experiment [1] and 0.214 ± 0.0833 log2FC in experiment [2].

Turning to “CTCGAGGATATCAAGATCTGGCCTCGGCTCACTAAAAGGAACCTCTAGCTAGCCGACTCACTATAGGGATAATCGCCCTGAGCAAAGACC”, the binding signal in experiment [1] came out at 0.718 ± 0.11 log2FC; in experiment [2] it was 0.00307 ± 0.107 log2FC.

For the sequence “CTCGAGGATATCAAGATCTGGCCTCGGCATTTTAAGAGGAACCTCTAGCTAGCCGACTCACTATAGGGATAATCGCCCTGAGCAAAGACC”, the figures for the binding signal in experiment [1] and in experiment [2] were 2.98 ± 0.0964 log2FC and 0.0486 ± 0.104 log2FC, respectively.

Source of the values: article doi:10.1101/2024.03.05.583629.
